# Where “and” joins values, the source holds several entries; their conditions need not be identical. Equal entries are not always repeated. Some compounds were tested as several samples or in several runs, with calls that do not always agree. Calls of active or inactive are those of the source. Rule for the calls: active = hit-call score of the fitted dose curve at least 0.9, where 1 is the maximum; inactive = score below 0.9.
# Experiments:
# [1] = read-out: Collagen I, COL1A1 (gene 1277); assay: BSK_MyoF_CollagenI: BioMAP Diversity Plus: MyoF Assay for Collagen I Biomarker Activity (AID 2284238); conditions: primary human lung fibroblasts
# Procedure, shortened: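 Human lung fibroblasts were exposed to test chemical for 24 h, then Collagen I was quantified by ELISA. Activity was fitted in the increasing direction against DMSO as the negative control and baseline.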
# [2] = read-out: Collagen III, COL3A1 (gene 1281); assay: BSK_MyoF_CollagenIII: BioMAP Diversity Plus: MyoF Assay for Collagen III Biomarker Activity (AID 2284239); conditions: primary human lung fibroblasts
# Procedure, shortened: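 Human lung fibroblasts were dosed with chemicals and, 24 hours later, collagen III was measured by ELISA. Activity was fitted in the positive direction against the DMSO negative-control baseline.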
# [3] = read-out: Interleukin 17F (IL17F), IL17F (gene 112744); assay: BSK_BT_xIL17F: BioMAP Diversity Plus: BT Assay for Interleukin 17F (IL17F) Biomarker Activity (AID 2284243); conditions: primary human B cells with PBMC
# Procedure, shortened: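 B cell/PBMC co-culture (human primary), 24 h compound exposure; sIL-17F by Luminex xMAP; gain-of-signal fit vs DMSO baseline.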
# [4] = read-out: Actin alpha 1 (ACTA1), ACTA1 (gene 58); assay: BSK_MyoF_ACTA1: BioMAP Diversity Plus: MyoF Assay for Actin alpha 1 (ACTA1) Biomarker Activity (AID 2284244); conditions: primary human lung fibroblasts
# Procedure, shortened: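 alpha-SMA levels read by ELISA against DMSO baseline, 24 h post-dose, in primary human lung fibroblasts. Parallel cultures stained with 0.1% SRB after 10% TCA fixation (560 nm) to flag overt cytotoxicity.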
# [5] = read-out: Interleukin 2 (IL2), IL2 (gene 3558); assay: BSK_BT_xIL2: BioMAP Diversity Plus: BT Assay for Interleukin 2 (IL2) Biomarker Activity (AID 2284245); conditions: primary human B cells with PBMC
# Procedure, shortened: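 Secreted IL-2 was read by Luminex xMAP from B cells co-cultured with PBMC (human primary) 24 h post-dosing; activity was analysed as gain of signal relative to DMSO vehicle.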
# [6] = read-out: Basic fibroblast growth factor (bFGF), FGF2 (gene 2247); assay: BSK_MyoF_bFGF: BioMAP Diversity Plus: MyoF Assay for Basic fibroblast growth factor (bFGF) Biomarker Activity (AID 2284246); conditions: primary human lung fibroblasts
# Procedure, shortened: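 bFGF was measured by ELISA in primary human lung fibroblasts 24 h after chemical addition. Signal was analysed as positive-direction change relative to DMSO baseline.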
# [7] = read-out: Collagen IV, COL4A1 (gene 1282); assay: BSK_MyoF_CollagenIV: BioMAP Diversity Plus: MyoF Assay for Collagen IV Biomarker Activity (AID 2284247); conditions: primary human lung fibroblasts
# Procedure, shortened: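 Collagen IV quantified by ELISA in human lung fibroblast cultures 24 h after chemical treatment, with DMSO as baseline. Parallel SRB staining (0.1% SRB after TCA fixation, 560 nm) flags overt cytotoxicity.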
# [8] = read-out: Monokine induced gamma interferon (MIG), CXCL9 (gene 4283); assay: BSK_KF3CT_MIG: BioMAP Diversity Plus: KF3CT Assay for Monokine induced gamma interferon (MIG) Biomarker Activity (AID 2284248); conditions: primary human keratinocytes with fibroblasts
# Procedure, shortened: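 Human keratinocyte plus foreskin fibroblast primary co-culture dosed with test chemical for 24 h; MIG level measured by ELISA and fitted in the positive direction against DMSO as baseline.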
# [9] = read-out: Vascular cell adhesion molecule 1 (VCAM1), VCAM1 (gene 7412); assay: BSK_BF4T_VCAM1: BioMAP Diversity Plus: BF4T Assay for Vascular cell adhesion molecule 1 (VCAM1) Biomarker Activity (AID 2284249); conditions: primary human bronchial epithelial cells with fibroblasts
# Procedure, shortened: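 Cell-surface VCAM-1 quantified by ELISA after 24 h chemical exposure of human bronchial epithelial/dermal fibroblast co-cultures, with SRB staining in parallel wells for cytotoxicity; DMSO baseline, positive-direction fitting.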
# [10] = read-out: Interferon-inducible T-cell alpha chemoattractant (ITAC), CXCL11 (gene 6373); assay: BSK_hDFCGF_ITAC: BioMAP Diversity Plus: hDFCGF Assay for Interferon-inducible T-cell alpha chemoattractant (ITAC) Biomarker Activity (AID 2284251); conditions: primary human foreskin fibroblasts
# Procedure, shortened: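 Measured by ELISA, the chemokine level serves as the endpoint in human skin fibroblast primary cultures 24 h after compound addition. Increases relative to DMSO-treated wells define activity.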
# [11] = read-out: Plasminogen activator inhibitor-1 (PAI1), SERPINE1 (gene 5054); assay: BSK_KF3CT_PAI1: BioMAP Diversity Plus: KF3CT Assay for Plasminogen activator inhibitor-1 (PAI1) Biomarker Activity (AID 2284252); conditions: primary human keratinocytes with fibroblasts
# Procedure, shortened: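 PAI-1 levels quantified by ELISA after 24 h compound exposure of primary human skin keratinocytes co-cultured with fibroblasts. Activity is the gain relative to DMSO; cytotoxicity tracked in parallel cultures via SRB staining.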
# [12] = read-out: Monocyte Chemoattractant Protein-1 (MCP1), CCL2 (gene 6347); assay: BSK_IMphg_MCP1: BioMAP Diversity Plus: IMphg Assay for Monocyte Chemoattractant Protein-1 (MCP1) Biomarker Activity (AID 2284253); conditions: primary human endothelial cells with macrophages
# Procedure, shortened: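 ELISA readout of MCP-1 at 24 hours in IMphg co-cultures of venular endothelial cells and macrophages, normalised to DMSO; parallel cultures stained with sulforhodamine B for overt cytotoxicity.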
# [13] = read-out: Interleukin-8 (IL8), CXCL8 (gene 3576); assay: BSK_KF3CT_IL8: BioMAP Diversity Plus: KF3CT Assay for Interleukin-8 (IL8) Biomarker Activity (AID 2284254); conditions: primary human keratinocytes with fibroblasts
# Procedure, shortened: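 Human primary keratinocyte plus foreskin fibroblast co-culture dosed with test chemicals; IL-8 measured by ELISA 24 h after dosing. Activity fitted in the positive direction relative to DMSO negative control.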
# [14] = read-out: Collagen I, COL1A1 (gene 1277); assay: BSK_hDFCGF_CollagenI: BioMAP Diversity Plus: hDFCGF Assay for Collagen I Biomarker Activity (AID 2284250); conditions: primary human foreskin fibroblasts
# Procedure, shortened: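 Collagen I quantified by ELISA 24 h after chemical dosing of human dermal fibroblast primary cells, with parallel SRB staining (0.1%, TCA-fixed, 560 nm) for overt cytotoxicity.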
smiles,measurement,setting,value
C=C(C)C(=O)OCCC(F)(F)C(F)(F)C(F)(F)C(F)(F)C(F)(C(F)(F)F)C(F)(F)F,outcome,[1],inactive
same,outcome,[2],inactive
same,outcome,[3],inactive
same,outcome,[4],inactive
same,outcome,[5],inactive
same,outcome,[6],inactive
same,outcome,[7],inactive
same,outcome,[8],inactive
same,outcome,[9],inactive
same,outcome,[10],inactive
same,outcome,[11],inactive
same,outcome,[12],inactive
same,outcome,[13],inactive
FC(F)(I)C(F)(F)C(F)(F)C(F)(F)I,AC50,[1],51.6 µM (active) and 46.4 µM (active) and 54.1 µM (active)
same,AC50,[2],53.1 µM (active) and 54.9 µM (active) and 54.2 µM (active)
same,AC50,[3],30 µM (active) and 47.7 µM (active) and 43.1 µM (active)
same,AC50,[4],48.6 µM (active) and 49 µM (active) and 34.3 µM (active)
same,AC50,[5],54.7 µM (active) and 47.8 µM (active) and 43.6 µM (active)
same,AC50,[6],51.4 µM (active) and 45.9 µM (active)
same,AC50,[7],50.6 µM (active) and 50.7 µM (active) and 51.6 µM (active)
same,AC50,[8],58.1 µM (active) and 47.2 µM (active) and 51.6 µM (active)
same,AC50,[9],41.5 µM (active) and 47 µM (active) and 30 µM (active)
same,AC50,[10],29.2 µM (active) and 46.2 µM (active) and 52 µM (active)
same,AC50,[11],52.5 µM (active) and 47 µM (active) and 54.9 µM (active)
same,outcome,[12],inactive
same,AC50,[13],45.8 µM (active) and 47.4 µM (active)
same,outcome,[13],inactive
COC(=O)CCC(F)(F)C(F)(F)C(F)(F)C(F)(F)F,outcome,[1],inactive
same,outcome,[2],inactive
same,outcome,[3],inactive
same,outcome,[4],inactive
same,outcome,[5],inactive
same,outcome,[6],inactive
same,outcome,[7],inactive
same,outcome,[8],inactive
same,outcome,[9],inactive
same,outcome,[10],inactive
same,outcome,[11],inactive
same,outcome,[12],inactive
same,outcome,[13],inactive
O=C(Cl)C(F)(F)C(F)(F)C(F)(F)C(F)(F)C(F)(F)C(F)(F)C(F)(F)C(F)(F)F,AC50,[1],41.3 µM (active) and 41.8 µM (active) and 44.2 µM (active)
same,AC50,[2],22.5 µM (active) and 23.5 µM (active) and 24.7 µM (active)
same,outcome,[3],inactive
same,AC50,[4],23.6 µM (active) and 43.7 µM (active) and 30 µM (active)
same,outcome,[5],inactive
same,outcome,[6],inactive
same,AC50,[7],18.7 µM (active) and 20.4 µM (active) and 21.3 µM (active)
same,outcome,[8],inactive
same,AC50,[9],38.9 µM (active) and 47.4 µM (active) and 45.5 µM (active)
same,AC50,[10],20.4 µM (active) and 48.2 µM (active) and 30 µM (active)
same,AC50,[11],41.1 µM (active) and 38.8 µM (active) and 22.7 µM (active)
same,AC50,[12],51.4 µM (active)
same,outcome,[12],inactive
same,AC50,[13],30 µM (active)
same,outcome,[13],inactive
O=C(O)C(F)(F)C(F)(F)F,outcome,[1],inactive
same,outcome,[2],inactive
same,outcome,[3],inactive
same,outcome,[4],inactive
same,outcome,[5],inactive
same,outcome,[6],inactive
same,outcome,[7],inactive
same,outcome,[8],inactive
same,outcome,[9],inactive
same,outcome,[14],inactive
same,outcome,[10],inactive
same,outcome,[11],inactive
same,outcome,[12],inactive
same,outcome,[13],inactive
C=CC(F)(F)C(F)(F)C(F)(F)C(F)(F)C(F)(F)C(F)(F)C(F)(F)C(F)(F)F,outcome,[1],inactive
same,outcome,[2],inactive
same,outcome,[3],inactive
same,outcome,[4],inactive
same,outcome,[5],inactive
same,outcome,[6],inactive
same,outcome,[7],inactive
same,outcome,[8],inactive
same,outcome,[9],inactive
same,outcome,[10],inactive
same,outcome,[11],inactive
same,outcome,[12],inactive
same,outcome,[13],inactive
FC(F)(F)C(F)(F)C(F)(F)N(C(F)(F)C(F)(F)C(F)(F)F)C(F)(F)C(F)(F)C(F)(F)F,outcome,[1],inactive
same,outcome,[2],inactive
same,outcome,[3],inactive
same,outcome,[4],inactive
same,outcome,[5],inactive
same,outcome,[6],inactive
same,outcome,[7],inactive
same,outcome,[8],inactive
same,outcome,[9],inactive
same,outcome,[10],inactive
same,outcome,[11],inactive
same,outcome,[12],inactive
same,outcome,[13],inactive
O=C(O)C(F)(F)C(F)(F)C(F)F,outcome,[1],inactive
same,outcome,[2],inactive
same,outcome,[3],inactive
same,outcome,[4],inactive
same,outcome,[5],inactive
same,outcome,[6],inactive
same,outcome,[7],inactive
same,outcome,[8],inactive
same,outcome,[9],inactive
same,outcome,[10],inactive
same,outcome,[11],inactive
same,outcome,[12],inactive
same,outcome,[13],inactive
O=C(O)C(F)(F)C(F)(F)C(F)(F)C(F)(F)F,outcome,[1],inactive
same,outcome,[2],inactive
same,outcome,[3],inactive
same,outcome,[4],inactive
same,outcome,[5],inactive
same,outcome,[6],inactive
same,outcome,[7],inactive
same,outcome,[8],inactive
same,outcome,[9],inactive
same,outcome,[10],inactive
same,outcome,[11],inactive
same,outcome,[12],inactive
same,outcome,[13],inactive
FC(F)(F)C(F)(F)C(F)(F)C(F)(F)C(F)(F)C(F)(F)C(F)(F)I,AC50,[1],4.56 µM (active) and 3.16 µM (active)
same,AC50,[2],5.06 µM (active) and 4.85 µM (active)
same,outcome,[3],inactive
same,AC50,[4],3.33 µM (active)
same,outcome,[5],inactive
same,outcome,[6],inactive
same,AC50,[7],4.81 µM (active) and 1.16 µM (active)
same,outcome,[8],inactive
same,outcome,[9],inactive
same,outcome,[10],inactive
same,outcome,[11],inactive
same,outcome,[12],inactive
same,outcome,[13],inactive
FC1CC(F)(F)C(F)(F)C1(F)F (centres undefined),outcome,[1],inactive
same,outcome,[2],inactive
same,outcome,[3],inactive
same,outcome,[4],inactive
same,outcome,[5],inactive
same,outcome,[6],inactive
same,outcome,[7],inactive
same,outcome,[8],inactive
same,outcome,[9],inactive
same,outcome,[14],inactive
same,outcome,[10],inactive
same,outcome,[11],inactive
same,outcome,[12],inactive
same,outcome,[13],inactive
O=S(=O)(OCC(F)F)C(F)(F)F,outcome,[1],inactive
same,outcome,[2],inactive
same,outcome,[3],inactive
same,outcome,[4],inactive
same,outcome,[5],inactive
same,outcome,[6],inactive
same,outcome,[7],inactive
same,outcome,[8],inactive
same,outcome,[9],inactive
same,outcome,[10],inactive
same,AC50,[11],324 nM (active)
same,outcome,[11],inactive
same,outcome,[12],inactive
same,outcome,[13],inactive
NC(=O)C(F)(F)C(F)(F)C(F)(F)C(F)(F)F,outcome,[1],inactive
same,outcome,[2],inactive
same,outcome,[3],inactive
same,outcome,[4],inactive
same,outcome,[5],inactive
same,outcome,[6],inactive
same,outcome,[7],inactive
same,outcome,[8],inactive
same,outcome,[9],inactive
same,outcome,[10],inactive
same,outcome,[11],inactive
same,outcome,[12],inactive
same,outcome,[13],inactive
CCO[Si](CCC(F)(F)C(F)(F)C(F)(F)C(F)(F)C(F)(F)C(F)(F)F)(OCC)OCC,outcome,[1],inactive
same,outcome,[2],inactive
same,outcome,[3],inactive
same,outcome,[4],inactive
same,outcome,[5],inactive
same,outcome,[6],inactive
same,outcome,[7],inactive
same,outcome,[8],inactive
same,outcome,[9],inactive
same,outcome,[14],inactive
same,outcome,[10],inactive
same,outcome,[11],inactive
same,outcome,[12],inactive
same,outcome,[13],inactive

# Source: PubChem BioAssay (EPA / NIEHS)
